Measurements published in PubChem BioAssay AID504332 (National Center for Advancing Translational Sciences (NCATS), 2011).
Among all 350,000 compounds or so, about 31,000 (8.9%) were called active. Roughly 15% stayed inconclusive and do not appear here. The call rests on the fitted dose curve; in most records, active means well fitted inhibition curve with a large enough effect; inconclusive means small, poorly fitted or top-dose-only effect; inactive means no such curve, though single readings can be large or run the other way. Only a selection was taken, and actives are over-represented in it overall.

Each compound was assayed against Histone-lysine N-methyltransferase EHMT2 (Homo sapiens) (UniProt Q96KQ7) (assay: qHTS Assay for Inhibitors of Histone Lysine Methyltransferase G9a). Conditions: G9a H3K9 monomethylation, AlphaScreen, 2 h; series mostly up to 59 µM.
Chain of Histone-lysine N-methyltransferase EHMT2 (Homo sapiens) (Q96KQ7 913-1193 limits assumed): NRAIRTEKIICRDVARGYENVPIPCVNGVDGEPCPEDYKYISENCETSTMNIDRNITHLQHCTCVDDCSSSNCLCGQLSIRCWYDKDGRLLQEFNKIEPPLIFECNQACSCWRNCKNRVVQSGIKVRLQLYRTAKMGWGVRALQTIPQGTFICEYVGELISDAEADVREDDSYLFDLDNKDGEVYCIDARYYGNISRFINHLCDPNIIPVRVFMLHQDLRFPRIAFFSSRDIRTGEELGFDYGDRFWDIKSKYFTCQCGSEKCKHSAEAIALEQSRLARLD
From the text: Methylated lysines, on the N-terminal tails of histone proteins serve as epigenetic markers to recruit factors that can then modify local chromatin structure to lead to functional consequences. G9a and other members of the SUV39 family of the SET domain-containing superfamily of histone lysine methyltransferases (HMT) have been identified to specifically methylate Lys9 of histone H3 (H3K9). G9a catalyzes the mono- and di-methylation of H3K9 in mammalian euchromatic regions, where the resulting H3K9me2 is indicative of transcriptional repression. […] The inhibition of G9a will result in transcriptional activation and work synergistically with DNA methyltransferase and histone deacetylase inhibitors, to kill cancer cells. This qHTS assay for identification of G9a inhibitors is a chemiluminescence based AlphaScreen (PerkinElmer). Methylation of biotinylated-histone peptide is measured through specific antibody-based detection, in conjunction with streptavidin-coated donor and anti-IgG antibody-coated acceptor beads. The method is particularly well suited for detection of inhibitors acting by the desired histone peptide competitive mechanism and is applicable to testing other HMTs. Although AlphaScreen has significant advantages with its utility in a variety of epigenetic target assays, the primary screening data provided in this deposition should be used with caution due to the prevalence of screening artifacts. An AlphaScreen counterscreen is highly recommended to be run against any putative actives to eliminate non specific artifacts. Alternatively, one can use other AlphaScreen assays in PubChem to filter out promiscuous hits. Quinn et al. A chemiluminescence-based method for identification of histone lysine methyltransferase inhibitors. Mol Biosyst 6(5): 782-8. 2010. PMID: 20567762 [2] Baell,Holloway. New substructure filters for removal of pan assay interference compounds (PAINS) from screening libraries and for their exclusion in bioassays. J Med Chem. 53(7):2719-40. 2010. PMID: 20131845 NIH Molecular Libraries Probe Production Network [MLPCN] NIH Chemical Genomics Center [NCGC] Structural Genomics Consortium (SGC) NIH Grant: 5U54 MH084681-02
To each well of a 1,536w plate, 2ul of HMT enzyme (final 20nM) were added, using a nanoliter dispenser. The G9a- and GLP-inhibitor BIX-01294 (CID: 25150857) are used as an intraplate control, with a 16-point titration in duplicate. A Kalypsys pin-tool transferred 23nl of library compound solution in DMSO to each well. Following a 15 min incubation of enzyme with compounds at room temperature, 1ul mixture of b-H3K9 peptide substrate (final 500nM) and SAM cofactor (final 20uM) were added. Reactions were allowed to proceed at room temperature for 2 hours. Methylated b-H3K9 peptide product was detected with 0.5 ug/mL rabbit polyclonal anti-monomethyl histone H3K9 antibody (Abcam Inc., Cambridge, MA) and 20 ug/mL each streptavidin-coated donor and anti-rabbit IgG acceptor AlphaScreen beads. Antibody and beads were added in a 1ul dispense, for a final volume of 4ul, and plates were incubated, protected from the light, for 10 min at room temperature. Microplates were then read on an EnVision multilabel plate reader using the 1,536 plate HTS AlphaScreen aperture (excitation time 80 ms, measurement time 240 ms).
Further: nearly all actives have a fitted effect of over 75% in size.
On the % scale 0 is the no-effect control and ±100 the full control effect; potency means the concentration at half of the fitted maximal effect.

Potency, active:
Nc1ccc(-c2nnc(-c3ccc(-c4ccccc4)cc3)o2)cc1 7.08 µM
O=C(CN1CCN(c2ccccc2F)CC1)c1ccc2c(c1)OCO2 20 µM
Cc1ccc(OCCCCN2CCCCC2)c(Br)c1 11.2 µM
CCn1c2ccccc2c2nnc(SCC(=O)O)nc21 10 µM
CC(Sc1cccc[n+]1[O-])C(=O)Nc1cccc(S(=O)(=O)N2CCOCC2)c1 (stereo not given) 8.91 µM

Potency, inactive:
O=C(Nc1ccc(Br)cc1)c1cc2nc(-c3ccccc3)cc(-c3ccccc3)n2n1
Cc1ccc(-c2cn3c(n2)sc2cc(C(=O)NCCCc4ccccc4)ccc23)cc1
COc1cc(NC(=O)CN2CCN(S(=O)(=O)c3ccc(Br)cc3)CC2)cc(OC)c1
CC(C)Oc1ccc(NC(=O)c2cc3ccccc3o2)cc1
COC(=O)N/N=C/c1c[n+]([O-])c2ccccc2[n+]1[O-]
Cc1ccc(NC(=O)c2cc(S(=O)(=O)NCCC3=CCCCC3)ccc2F)cc1C
CCc1nn(CCCC(=O)NCc2ccc(C)cc2)c(=O)c2cc3occc3n12
CCc1cccc(-n2nnc(-c3nsc(NC(=O)c4ccc(C)cc4)n3)c2C)c1
O=C(NC(c1ccccc1)c1ccccc1)N1CCN(CCO)CC1
Cc1nn(Cc2ccccc2)c(C)c1C(=O)NCCN1C(=O)S/C(=C\c2ccc(F)cc2)C1=O
CC1CN(c2cc(=O)n(Cc3ccc(F)cc3)c(=O)[nH]2)CC(C)O1 (stereo not given)
CCOCCCN1C(=O)C2C(C(=O)Nc3ccc(OCC)cc3)C3C=CC2(O3)C1C(=O)NC1CCCCC1 (stereo not given)
CC(C)C12CN3CC(C(C)C)(CN(C1)C3c1ccc(OCc3ccccc3)cc1)C2=O (stereo not given)
CC(CC(=O)N1CCN(c2ccccc2)CC1)c1ccccc1 (stereo not given)

activity, negative = inhibition, inactive:
CC(C)(C)SCCSC1=CC(=O)CC(c2ccccc2)C1 (stereo not given) 64.4% [at 102 µM]
COc1ccc(-c2c(-c3cc(OC)cc(OC)c3)n(C)c3ccc(-c4ccn[nH]4)cc23)cc1 2.71% [at 0.501 µM]
C/C=C(/C)C(=O)OC1Cc2c(ccc3ccc(=O)oc23)OC1(C)C (stereo not given) 25.6% [at 12.7 µM]
Cc1cccc(-c2oc3ccc(-c4ccc5c(c4)OCO5)cc3c2C#Cc2cncn2C)c1 7.97% [at 0.501 µM]
COc1ccc(-c2cc(C(=O)NCCCN3CCOCC3)no2)cc1 14.1% [at 102 µM]
O=C(c1ccc(OC2CCN(Cc3ccccn3)CC2)cc1)N1CCCCCC1 8.07% [at 102 µM]
